# According to the supplement of paper PMC12282887:
# ± gives the standard deviation of the averaged measurements.
# Tests used:
# Assay in all cases: promoter activity interaction Z-score (Lux/OD deviation from empty-vector control); higher = stronger promoter induction by the compound
# [1] = tested on: E. coli BW25113 acrABp lux reporter
# Method in brief: (§1)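 At 37°C, E. coli BW25113 reporter cultures in 40 µl LB Lennox in 384-well plates were read for OD600 and luminescence every 30 min for 12 h. Windows were 0–8 h for wild type and 1–9 h for deletion strains, and wells under 10% of the median growth value were removed. The score is the Z-transformed residual of growth-normalised luminescence against a control fit.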
# [2] = tested on: E. coli BW25113 micFp lux reporter
# Method in brief: as §1
# [3] = tested on: E. coli BW25113 ompFp lux reporter
# Method in brief: as §1
# [4] = tested on: E. coli BW25113 robp lux reporter
# Method in brief: as §1
# [5] = tested on: E. coli BW25113 soxSp lux reporter
# Method in brief: as §1
# [6] = tested on: E. coli BW25113 tolCp lux reporter
# Method in brief: as §1
# [7] = 14.6 µg/ml, genetic background: wild type
# [8] = 14.6 µg/ml, genetic background: ΔmarA
# [9] = 14.6 µg/ml, genetic background: Δrob
# [10] = 14.6 µg/ml, genetic background: ΔsoxS
# [11] = 29.3 µg/ml, genetic background: wild type
# [12] = 29.3 µg/ml, genetic background: ΔmarA
# [13] = 29.3 µg/ml, genetic background: Δrob
# [14] = 29.3 µg/ml, genetic background: ΔsoxS
# [15] = 58.6 µg/ml, genetic background: wild type
# [16] = 58.6 µg/ml, genetic background: ΔmarA
# [17] = 58.6 µg/ml, genetic background: Δrob
# [18] = 58.6 µg/ml, genetic background: ΔsoxS
# [19] = 117.2 µg/ml, genetic background: wild type
# [20] = 117.2 µg/ml, genetic background: ΔmarA
# [21] = 117.2 µg/ml, genetic background: Δrob
# [22] = 117.2 µg/ml, genetic background: ΔsoxS
smiles,measurement,setting,value
c1ccc2[nH]ccc2c1 [Indole],promoter activity interaction Z-score,[1]; [7],0.275 ± 0.27
same,promoter activity interaction Z-score,[1]; [8],0.599 ± 0.24
same,promoter activity interaction Z-score,[1]; [9],0.275 ± 0.17
same,promoter activity interaction Z-score,[1]; [10],0.000826 ± 0.08
same,promoter activity interaction Z-score,[1]; [11],0.165 ± 0.071
same,promoter activity interaction Z-score,[1]; [12],0.0409 ± 0.28
same,promoter activity interaction Z-score,[1]; [13],0.281 ± 0.18
same,promoter activity interaction Z-score,[1]; [14],0.463 ± 0.32
same,promoter activity interaction Z-score,[1]; [15],-0.112 ± 0.29
same,promoter activity interaction Z-score,[1]; [16],0.00303 ± 0.77
same,promoter activity interaction Z-score,[1]; [17],-0.21 ± 0.23
same,promoter activity interaction Z-score,[1]; [18],-0.312 ± 0.055
same,promoter activity interaction Z-score,[1]; [19],0.167 ± 0.52
same,promoter activity interaction Z-score,[1]; [20],-0.375 ± 0.025
same,promoter activity interaction Z-score,[1]; [21],-0.278 ± 0.012
same,promoter activity interaction Z-score,[1]; [22],0.0661 ± 0.25
same,promoter activity interaction Z-score,[2]; [7],-0.0516 ± 0.12
same,promoter activity interaction Z-score,[2]; [8],0.0327 ± 0.011
same,promoter activity interaction Z-score,[2]; [9],0.00243 ± 0.044
same,promoter activity interaction Z-score,[2]; [10],0.0247 ± 0.094
same,promoter activity interaction Z-score,[2]; [11],-0.0146 ± 0.021
same,promoter activity interaction Z-score,[2]; [12],-0.0163 ± 0.074
same,promoter activity interaction Z-score,[2]; [13],0.00613 ± 0.19
same,promoter activity interaction Z-score,[2]; [14],0.586 ± 0.069
same,promoter activity interaction Z-score,[2]; [15],0.0628 ± 0.13
same,promoter activity interaction Z-score,[2]; [16],-0.00313 ± 0.016
same,promoter activity interaction Z-score,[2]; [17],-0.138 ± 0.18
same,promoter activity interaction Z-score,[2]; [18],0.204 ± 0.28
same,promoter activity interaction Z-score,[2]; [19],0.516 ± 0.39
same,promoter activity interaction Z-score,[2]; [20],-0.0638 ± 0.0022
same,promoter activity interaction Z-score,[2]; [21],0.0554 ± 0.19
same,promoter activity interaction Z-score,[2]; [22],0.622 ± 0.087
same,promoter activity interaction Z-score,[3]; [7],0.322 ± 0.069
same,promoter activity interaction Z-score,[3]; [8],0.511 ± 0.0093
same,promoter activity interaction Z-score,[3]; [9],0.571 ± 0.51
same,promoter activity interaction Z-score,[3]; [10],0.225 ± 0.49
same,promoter activity interaction Z-score,[3]; [11],0.195 ± 0.09
same,promoter activity interaction Z-score,[3]; [12],0.309 ± 0.31
same,promoter activity interaction Z-score,[3]; [13],0.788 ± 0.39
same,promoter activity interaction Z-score,[3]; [14],0.734 ± 0.24
same,promoter activity interaction Z-score,[3]; [15],0.0808 ± 0.21
same,promoter activity interaction Z-score,[3]; [16],-0.0711 ± 0.22
same,promoter activity interaction Z-score,[3]; [17],-0.121 ± 0.61
same,promoter activity interaction Z-score,[3]; [18],-0.221 ± 0.36
same,promoter activity interaction Z-score,[3]; [19],0.63 ± 0.055
same,promoter activity interaction Z-score,[3]; [20],0.332 ± 0.29
same,promoter activity interaction Z-score,[3]; [21],0.341 ± 0.29
same,promoter activity interaction Z-score,[3]; [22],0.406 ± 0.096
same,promoter activity interaction Z-score,[4]; [7],0.568 ± 0.58
same,promoter activity interaction Z-score,[4]; [8],1.11 ± 0.29
same,promoter activity interaction Z-score,[4]; [9],0.842 ± 0.094
same,promoter activity interaction Z-score,[4]; [10],0.694 ± 0.19
same,promoter activity interaction Z-score,[4]; [11],0.773 ± 0.055
same,promoter activity interaction Z-score,[4]; [12],1.1 ± 0.014
same,promoter activity interaction Z-score,[4]; [13],0.598 ± 0.34
same,promoter activity interaction Z-score,[4]; [14],0.773 ± 0.2
same,promoter activity interaction Z-score,[4]; [15],-0.0581 ± 0.17
same,promoter activity interaction Z-score,[4]; [16],0.148 ± 0.5
same,promoter activity interaction Z-score,[4]; [17],0.569 ± 0.13
same,promoter activity interaction Z-score,[4]; [18],0.0833 ± 0.58
same,promoter activity interaction Z-score,[4]; [19],0.0933 ± 0.09
same,promoter activity interaction Z-score,[4]; [20],0.0401 ± 0.093
same,promoter activity interaction Z-score,[4]; [21],-0.335 ± 0.55
same,promoter activity interaction Z-score,[4]; [22],0.0103 ± 0.36
same,promoter activity interaction Z-score,[5]; [7],0.0112 ± 0.045
same,promoter activity interaction Z-score,[5]; [8],-0.0857 ± 0.076
same,promoter activity interaction Z-score,[5]; [9],-0.0709 ± 0.072
same,promoter activity interaction Z-score,[5]; [10],0.0403 ± 0.38
same,promoter activity interaction Z-score,[5]; [11],-0.034 ± 0.11
same,promoter activity interaction Z-score,[5]; [12],0.0579 ± 0.018
same,promoter activity interaction Z-score,[5]; [13],-0.0043 ± 0.038
same,promoter activity interaction Z-score,[5]; [14],0.238 ± 0.052
same,promoter activity interaction Z-score,[5]; [15],-0.0963 ± 0.0079
same,promoter activity interaction Z-score,[5]; [16],-0.00367 ± 0.068
same,promoter activity interaction Z-score,[5]; [17],-0.169 ± 0.082
same,promoter activity interaction Z-score,[5]; [18],-0.175 ± 0.24
same,promoter activity interaction Z-score,[5]; [19],-0.134 ± 0.044
same,promoter activity interaction Z-score,[5]; [20],-0.1992 ± 0.0019
same,promoter activity interaction Z-score,[5]; [21],-0.22 ± 0.15
same,promoter activity interaction Z-score,[5]; [22],-0.0773 ± 0.035
same,promoter activity interaction Z-score,[6]; [7],0.801 ± 1.5
same,promoter activity interaction Z-score,[6]; [8],0.744 ± 0.49
same,promoter activity interaction Z-score,[6]; [9],-0.506 ± 0.39
same,promoter activity interaction Z-score,[6]; [10],-0.474 ± 0.23
same,promoter activity interaction Z-score,[6]; [11],-0.36 ± 0.35
same,promoter activity interaction Z-score,[6]; [12],0.821 ± 1.3
same,promoter activity interaction Z-score,[6]; [13],0.287 ± 0.068
same,promoter activity interaction Z-score,[6]; [14],2.02 ± 0.35
same,promoter activity interaction Z-score,[6]; [15],-0.246 ± 0.9
same,promoter activity interaction Z-score,[6]; [16],0.0426 ± 0.17
same,promoter activity interaction Z-score,[6]; [17],-0.244 ± 0.44
same,promoter activity interaction Z-score,[6]; [18],1.06 ± 0.6
same,promoter activity interaction Z-score,[6]; [19],-0.0345 ± 0.59
same,promoter activity interaction Z-score,[6]; [20],-0.841 ± 0.13
same,promoter activity interaction Z-score,[6]; [21],-1.12 ± 0.97
same,promoter activity interaction Z-score,[6]; [22],-0.0289 ± 0.16
